Sampled rows, rich in hits. Any-hit rate of the full collection: about 2.2%.
KLF5 inhibitor: suppresses KLF5 promoter-driven expression; DLD-1 KLF5 promoter-luciferase reporter, luminescence; inhibition, % at 5 µM; 290,000 compounds, 0.23% hits;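 active = inhibition above a per-plate limit of that plate's mean compound inhibition plus 3 SD, cut at about 60% in these data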;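 also: 0% = DMSO wells and 100% = LY294002 at 200 µM; higher means less KLF5 promoter-driven luciferase light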
Ba/F3 V617F tox: loss of viability in JAK2V617F-driven Ba/F3 cells; 220,000 compounds, 1.1% hits; Ba/F3 EpoR-JAK2V617F viability, ATP luminescence; inhibition, % at 5.6 µM;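 active = inhibition above the campaign mean plus 3 SD over all tested compounds, cut at about 24% in these data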;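 also: cytokine-independent growth of Ba/F3 cells driven by EpoR plus mutant JAK2; 0% = DMSO-treated cells and 100% = JAK inhibitor I control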
BaF3 tox: parental Ba/F3 viability inhibition as JAK2V617F counter-screen; CellTiter-Glo ATP luminescence; inhibition, % at 5.6 µM; 220,000 compounds, 1.1% hits; AID 1486;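 active = inhibition above a per-campaign cutoff, the mean inhibition of all tested compounds plus 3 SD, cut at about 27% in these data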;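 also: 0% = DMSO wells and 100% = JAK Inhibitor I control wells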
APP transl inh: APP translation inhibition; 190,000 compounds, 0.82% hits; inhibition, % at 2 µM; AID 1285; SH-SY5Y APP 5'UTR-luciferase reporter, luminescence;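 active = inhibition above a set limit, derived from the sample mean plus 3 SD, cut at about 45% in these data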
aSyn UTR inh: 5' untranslated region of α-synuclein, MLPCN primary screen; inhibition, % (tested at 7.5 µM); AID 1813; 300,000 compounds, 0.82% hits; alpha-synuclein 5'UTR reporter, inhibitor activity; in the data active = inhibition above about 60%;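 also: H4 neuroglioblastoma cells stably carrying SNCA 5'UTR luciferase fusion; 0% = DMSO wells and 100% = positive control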
IEC-6 tox: counter-screen for KLF5 inhibitors: cytotoxicity in IEC-6 cells. IEC-6 cytotoxicity, luminescence viability. inhibition, % at 5 µM. 290,000 compounds, 0.78% hits. AID 1825; in the data active = inhibition above about 22%;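 also: 0% = plate median of test compound wells and 100% = cytotoxic reference compound wells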
Active calls of the source: *; · = no result given.

SMILES	KLF5 inhibitor	Ba/F3 V617F tox	BaF3 tox	APP transl inh	aSyn UTR inh	IEC-6 tox
O=C(C1CCCO1)N1CCN(C(=S)Nc2ccc(F)c(Cl)c2)CC1 (centres undefined)	-24.4	27.6*	27.3*	4.7	-14.7	2.6
Cc1cnc(NC(=O)CSc2ccc(Cl)cc2)s1	-14.7	-2.2	-1.1	-13.4	-10.8	3.2
CC(=O)Nc1ccc(NC(=O)CSCc2ccccc2Cl)cc1	·	·	·	·	-46.3	·
O=C(N/N=C/c1ccc([N+](=O)[O-])s1)c1ccccc1	3.4	5.2	7.1	24.1	67.5*	2.4
CC1CCc2nc(NC(=O)c3ccco3)sc2C1 (centres undefined)	-9.3	0.6	3.7	-39.3	88.1*	3.4
COc1ccc2cc(CN(CC3CCCO3)C(=O)Nc3ccccc3OC)c(=O)[nH]c2c1 (centres undefined)	-10.7	4.4	2.9	18.9	66.4*	7.0
O=C(CCC(=O)N1CCOc2ccc(Cl)cc21)NCCN1CCOCC1	-11.0	·	·	·	8.4	-2.8
COc1ccccc1-n1cc([C@@H]2C[C@H]3CN(c4ccccc4)C(=O)[C@]34CCCN24)cn1	-17.4	-1.1	6.8	94.8*	-361.9	-1.8
C=C1C(=O)O[C@@H]2C[C@@H](C)[C@@H]3C=CC(=O)[C@@]3(C)[C@@H](OC(C)=O)[C@H]12	·	·	·	·	95.4*	·
c1ccc(CCCCNCC2COc3ccccc3O2)cc1 (centres undefined)	4.6	-0.7	6.1	-20.0	8.8	-2.7
CCCCN(CCCC)S(=O)(=O)c1ccc(C(=O)Nc2nnc(COC)o2)cc1	-19.3	-1.1	7.7	-9.7	61.7*	-0.2
CCN(CC)CCN1C(=O)c2cccc3cc(N)cc(c23)C1=O	-28.4	82.2*	70.1*	·	-53.3	13.1
Cn1nc(-c2ccc(NCCO)c([N+](=O)[O-])c2)c2ccccc2c1=O	10.7	3.8	-3.6	2.8	45.3	0.8
Cc1ccc(OCc2cc(C(=O)Nc3ccccc3)oc2C)cc1	-39.7	2.2	3.0	-1.7	-54.5	2.5
O=C(N/N=C/c1ccc(Br)s1)c1cccc([N+](=O)[O-])c1	-22.1	-1.3	6.6	44.0	69.8*	0.3
COc1ccc(C2C(=O)c3ccccc3C2=O)c(OC)c1	-21.9	-1.6	-0.7	-10.2	-265.4	1.0
O=C1c2ccccc2C(=O)N1CCCCSc1nc2ccccc2c(=O)n1CCCN1CCOCC1	1.8	7.4	12.9	-7.8	26.8	5.7
COC(=O)c1cnc(Oc2ccc(NC(=O)NC(=O)c3c(OC)cccc3OC)cc2)cc1C(F)(F)F	4.7	2.6	-2.9	·	74.5*	3.2
Cc1nc2ccccc2c(=O)n1/N=C/c1cccs1	-76.9	-0.4	-2.9	52.6*	-78.6	0.2
Cc1cc(C)c(S(=O)(=O)/N=C2/C=C(Sc3ncn[nH]3)C(=O)c3ccccc32)cc1C	-0.9	40.6*	7.1	88.8*	·	13.6
Cc1cc[n+](-c2ccccc2)c2ccccc12	-6.4	67.8*	65.2*	-13.2	-38.7	4.0
Cn1cccc/c1=N\c1cccc[n+]1C	-13.3	72.6*	62.9*	·	8.5	0.6
Cc1nn(C)c(C(=O)NCc2ccc(Cl)cc2)c1Cl	-18.6	17.7	34.3*	6.7	3.9	-0.5
COc1ccccc1C(=O)NC(=S)/C=C1/N(C)c2ccccc2C1(C)C	-26.1	37.2*	37.1*	2.9	-10.6	-1.8
O=c1ccc(-c2ccc(S(=O)(=O)Nc3ccc(F)cc3)o2)n[nH]1	-13.8	·	·	·	-8.4	-3.3
SMILES	KLF5 inhibitor	Ba/F3 V617F tox	BaF3 tox	APP transl inh	aSyn UTR inh	IEC-6 tox
CCOc1ccc(-c2cc(C(=O)N3CCN(C)CC3)c3ccccc3n2)cc1	-54.4	0.6	6.9	-36.8	-135.9	-1.9
CC(C)(C)c1nnc(N/N=C/c2ccccc2O)n(N)c1=O	19.4	-2.8	1.4	76.4*	110.0*	-2.9
CN1CCN(Cc2nc3ccccc3c(=O)n2Cc2nc(-c3ccc4ccccc4c3)cs2)CC1	-19.1	101.8*	9.8	1.8	23.0	20.2
Cc1ccc(/C=C2\SC(=S)N(CCCC(=O)Nc3ccccc3C(=O)O)C2=O)cc1	6.2	·	·	·	67.6*	6.9
Cc1ncc(CO)c2cc(C(=O)Nc3ccccc3Cl)c(=Nc3cccc(C(N)=O)c3)oc12	-11.0	·	·	·	-43.5	-6.1
O=C(CCN1C(=O)/C(=C/c2ccc3c(c2)OCO3)SC1=S)Nc1ccc(C(=O)O)cc1	-5.4	·	·	·	-6.8	-5.4
Cc1ccccc1C(=O)N1CCC(C(=O)NC(C)c2ccc(-n3ccnc3)cc2)CC1 (centres undefined)	-22.3	·	·	·	2.9	4.8
O=C(N/N=C/c1cc(Br)ccc1O)c1cccc(N2CCCC2=O)c1	13.9	1.8	1.8	34.1	68.4*	-0.2
Cc1noc(C)c1CSCC(=O)N(C)CC(=O)Nc1ccc(Cl)c(C(F)(F)F)c1	·	·	·	·	5.8	·
CN(C)CCCNC(=O)c1ccc(-c2nc(-c3ccc(Cl)cc3)cs2)cc1	-123.2	100.8*	46.4*	-30.6	117.6*	6.8
Brc1ccc(-c2c[n+]3c(n2-c2ccccc2)SCC3)cc1	-19.1	64.0*	59.4*	·	-22.5	1.7
COC(=O)N/N=C/c1cn(Cc2ccccc2F)c2ccccc12	-21.9	0.9	-4.8	·	51.2	3.5
N#Cc1c(NC(=O)CSc2ncn[nH]2)sc2c1CCCCC2	2.5	-0.4	4.4	79.3*	82.5*	2.7
O=C(N/N=C\c1ccc([N+](=O)[O-])s1)c1cncc(Br)c1	-19.1	2.4	7.8	30.6	77.2*	9.8
OC1(c2cccs2)CN(c2ccc(Cl)cc2)C2=[N+]1CCCS2 (centres undefined)	-42.6	-1.7	-1.2	-9.0	-8.7	-0.8
CN1/C(=C\C(=S)Nc2ccccc2)C(C)(C)c2ccccc21	-8.4	43.4*	46.4*	10.9	-53.2	3.3
COc1cc(/C=C2/NC(=O)N(Cc3ccccc3F)C2=O)ccc1O	-14.7	85.3*	65.4*	36.0	-3.3	3.8
CC(=O)OC(COC1C[C@@H]2CC[C@@]1(C)C2(C)C)C[N+]1(C)CCCCC1 (some centres undefined)	-0.9	0.5	39.2*	·	17.9	-1.4
CCOC(=O)C1(CCOc2ccccc2)CCN(Cc2ccc(O)c(OC)c2)CC1	-2.1	·	·	·	-37.6	-0.9
CC(C)(C)c1ccc(Oc2ccc(NC(=O)c3ccco3)cn2)cc1	-31.5	79.5*	72.3*	·	-10.6	13.4
COc1ccc(C(=O)N2CCOC2CNC(=O)C(=O)NCc2ccc(Cl)cc2)cc1 (centres undefined)	-5.5	1.2	62.6*	-7.3	11.7	-0.4
Cc1ccc(C(=O)Nc2ccc(C(=O)O)cc2)cc1S(=O)(=O)NCc1ccccc1	-12.6	-1.6	4.2	-21.6	-4.1	-3.0
CCC(CC)C(=O)Nc1nnc(S(=O)(=O)N2CCCC2)s1	-5.8	·	·	·	1.9	-9.5
CCOc1ccc(OCc2cccc(C(=O)O)c2)cc1	·	·	·	·	83.6*	·
CC(=O)c1c(C)[nH]c(C(=O)COc2cc(C)ccc2C(C)C)c1C	-10.5	45.4*	40.0*	4.5	23.0	16.7
CS(=O)(=O)c1nc(-c2ccc(Br)cc2)cc(-c2ccccc2)c1C#N	-30.3	0.9	4.5	2.5	-3.0	-0.6
c1ccc(Nc2nc(-c3cccnc3)cs2)nc1	-185.1	0.9	1.7	-193.8	-39.3	-4.7
O=C(Nc1sc2c(c1C(=O)c1ccccc1)CCCC2)c1cccnc1	-18.9	-0.7	4.6	1.6	43.8	-4.9
CC1(C)CC(=O)C2=C(C1)OC(N)=C(C#N)C21C(=O)N(CN2CCOCC2)c2ccccc21 (centres undefined)	-15.9	-4.3	0.1	-7.8	-10.9	-1.9
CCOC(=O)c1c(C)[nH]c(C(=O)N/N=C\c2ccccc2O)c1C	-22.7	0.2	0.9	66.9*	86.8*	7.9
